Inconclusive results are not listed. Calls of active or inactive are those of the source. Unless noted, calls come from the whole dose curve; as a rule, active = well fitted curve in the direction sought with a large enough effect; inconclusive = small, poorly fitted or top-dose-only effect, or another doubt; inactive = no such curve, though single readings can be large; an effect the other way counts as inactive or inconclusive.

Results on 23 compounds are retold here after PubChem BioAssay (NCATS).

In assay [1] the target is Voltage-gated inwardly rectifying potassium channel KCNH2 (Homo sapiens) (UniProt Q12809). Kind of assay: qHTS Assay for Small Molecule Inhibitors of the Human hERG Channel Activity (AID 588834).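 Note: lower thallium flux fluorescence means stronger hERG block; nearly all actives have a fitted effect of over 50% in size.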 Note: potency is the fitted concentration of half-maximal effect. Put shortly: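 Concentration-response qHTS measuring drop in thallium-sensitive dye signal. U2OS cells carrying BacMam hERG; compound exposure ~10 min, then stimulation buffer and 2 min read at 1 sec intervals.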
Sequence of Voltage-gated inwardly rectifying potassium channel KCNH2 (Homo sapiens) (Q12809 whole entry, looked up): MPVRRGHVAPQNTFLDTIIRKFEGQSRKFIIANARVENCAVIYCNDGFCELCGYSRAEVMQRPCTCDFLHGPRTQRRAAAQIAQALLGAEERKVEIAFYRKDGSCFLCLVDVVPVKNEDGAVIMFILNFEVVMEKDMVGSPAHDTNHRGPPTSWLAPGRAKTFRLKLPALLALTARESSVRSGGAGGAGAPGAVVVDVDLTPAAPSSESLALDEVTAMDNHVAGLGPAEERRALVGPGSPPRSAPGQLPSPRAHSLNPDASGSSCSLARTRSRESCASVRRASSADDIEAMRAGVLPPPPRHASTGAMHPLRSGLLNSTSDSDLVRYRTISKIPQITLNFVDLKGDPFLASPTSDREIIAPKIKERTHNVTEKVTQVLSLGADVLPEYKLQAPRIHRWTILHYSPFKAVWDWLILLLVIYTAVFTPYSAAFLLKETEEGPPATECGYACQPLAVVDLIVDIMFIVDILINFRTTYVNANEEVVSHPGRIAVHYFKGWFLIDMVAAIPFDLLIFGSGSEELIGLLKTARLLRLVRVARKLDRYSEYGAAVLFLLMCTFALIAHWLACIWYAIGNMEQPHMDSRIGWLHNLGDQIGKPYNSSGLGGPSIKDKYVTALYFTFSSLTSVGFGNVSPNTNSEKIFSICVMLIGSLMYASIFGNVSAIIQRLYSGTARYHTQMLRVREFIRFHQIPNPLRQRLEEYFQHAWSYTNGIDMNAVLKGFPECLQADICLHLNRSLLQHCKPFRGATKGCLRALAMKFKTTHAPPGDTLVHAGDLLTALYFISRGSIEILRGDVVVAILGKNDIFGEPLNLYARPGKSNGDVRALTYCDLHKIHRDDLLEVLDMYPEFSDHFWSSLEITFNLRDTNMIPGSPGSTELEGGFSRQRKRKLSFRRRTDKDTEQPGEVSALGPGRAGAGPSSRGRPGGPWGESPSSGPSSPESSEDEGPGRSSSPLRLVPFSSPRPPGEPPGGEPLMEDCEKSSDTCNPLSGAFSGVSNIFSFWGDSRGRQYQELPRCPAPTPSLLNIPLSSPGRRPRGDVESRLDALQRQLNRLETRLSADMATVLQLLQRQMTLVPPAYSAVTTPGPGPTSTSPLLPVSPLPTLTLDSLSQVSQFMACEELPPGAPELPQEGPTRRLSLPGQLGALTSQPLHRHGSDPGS
For orientation: Quantitative high-throughput screening tests each substance at several concentrations.

The target in assay [2] is Luciferin 4-monooxygenase (Photinus pyralis) (UniProt P08659). Kind of assay: Biochemical firefly luciferase enzyme assay for NPC (AID 624030). Note: nearly all actives have a fitted effect of over 70% in size. Note: potency is the fitted concentration of half-maximal effect. Put shortly:
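Counter-screen for direct inhibition of the luciferase enzyme by approved-drug library compounds, run at 10 nM enzyme in 50 mM Tris acetate (final). Luminescence was read within 5 min of enzyme-buffer addition and normalized to PTC124 versus DMSO (0%).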

Assay [3] in a line: S16 Schwann cell viability assay (CellTiter-Glo assay) (AID 624031).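 Note: cellular ATP luminescence as a viability measure; series mostly up to about 58 µM; plate controls were DMSO-treated cells for no effect and cell-free wells for full effect; nearly all actives have a fitted effect of over 70% in size.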 Put shortly:
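Native S16 rat Schwann cells, 500-750 cells/well in DMEM with 10% FBS, dosed with compound after overnight culture and incubated 24h at 37 degree Celsius/5% CO2. Viability by CellTiter-Glo luminescence; % activity normalized to no-cell wells and DMSO-treated cells.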
In general terms: Cellular ATP, detected with luciferase, serves as a proxy for viable cell number.

Assay [4] can be described thus: S16 Schwann cell PMP22 intronic element firefly luciferase assay (AID 624032). Note: nearly all actives have a fitted effect of over 30% in size. Note: potency is the fitted concentration of half-maximal effect. The method in brief:
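Rat S16 Schwann cells stably carrying a PMP22 intronic element-driven Fluc reporter were seeded overnight, then exposed to compounds for 24 h at 37 °C. Luminescence was normalized to PTC124 (positive control) and DMSO (0% activity).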

The target in assay [5] is Bile acid receptor (Homo sapiens) (UniProt Q96RI1). Briefly: qHTS assay for small molecule antagonists of farnesoid X receptor signaling (AID 588526; calls by dose curve; note: % is set by controls: 0 for no effect and ±100 for the full control effect). Put shortly: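 Concentration-response titrations were fitted to the Hill equation for half-maximal inhibition and maximal response, with data normalised to 50 uM chenodeoxycholic acid and DMSO control wells. Cells: FXR-UAS-bla HEK293T, dialyzed FBS.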
Sequence of Bile acid receptor (Homo sapiens) (Q96RI1 whole entry, looked up): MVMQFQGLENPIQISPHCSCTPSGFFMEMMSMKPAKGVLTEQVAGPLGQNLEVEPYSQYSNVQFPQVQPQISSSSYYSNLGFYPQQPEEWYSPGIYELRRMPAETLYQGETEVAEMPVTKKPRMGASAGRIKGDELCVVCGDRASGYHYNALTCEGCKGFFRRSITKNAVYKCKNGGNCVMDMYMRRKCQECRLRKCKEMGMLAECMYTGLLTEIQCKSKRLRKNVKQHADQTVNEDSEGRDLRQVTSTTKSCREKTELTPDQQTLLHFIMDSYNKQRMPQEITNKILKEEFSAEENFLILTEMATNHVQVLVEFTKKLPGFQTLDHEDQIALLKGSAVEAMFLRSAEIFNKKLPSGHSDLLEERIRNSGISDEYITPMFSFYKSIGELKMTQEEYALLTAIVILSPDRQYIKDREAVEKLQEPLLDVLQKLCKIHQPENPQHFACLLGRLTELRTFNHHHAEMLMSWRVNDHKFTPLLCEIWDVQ

The target in assay [6] is Glucocorticoid receptor (Homo sapiens) (UniProt P04150). Briefly: qHTS assay for small molecule agonists of glucocorticoid receptor signaling (AID 588532; active = well fitted curve in the direction sought with a large enough effect in the signal ratio, with a control signal flat; the % refers to the signal ratio;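 note: 100% = dexamethasone at 0.1 µM and 0% = DMSO only wells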). To be noted: HeLa MMTV-bla, beta-lactamase ratio, agonist, 18 h; stronger effect = higher value; percent of dexamethasone control, DMSO zero. Put shortly:
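Stimulation of a glucocorticoid response element-driven beta-lactamase gene was measured in HeLa cells. Responses were scaled between DMSO basal and 0.1 uM dexamethasone, then fitted for half-maximal stimulation.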

For assay [7] the target is unchanged. Kind of assay: qHTS assay for small molecule antagonists of glucocorticoid receptor signaling (AID 588533; active = well fitted inhibition curve with a large enough effect in the signal ratio, with a control signal flat, not every such curve was filed as active; the % refers to the signal ratio;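 note: cells stimulated with 2 nM dexamethasone as agonist; % is set by controls: 0 for no effect and ±100 for the full control effect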). Put shortly:
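Antagonist-mode qHTS: compound titrations added to GRE-bla HeLa cells, then dexamethasone 2 nM final; 18 h, 37 C. CCF4 FRET fluorescence normalized to dexamethasone and DMSO; IC50 from Hill fit.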

A short description of assay [8]: qHTS assay for small molecule antagonists of peroxisome proliferator-activated receptor delta signaling (AID 588535; active = well fitted inhibition curve with a large enough effect in the signal ratio, with a control signal flat, not every such curve was filed as active; the % refers to the signal ratio;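 for max response: cells co-treated with a PPAR-delta agonist as stimulator during compound exposure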). To be noted: HEK293T PPARd-UAS-bla, beta-lactamase FRET ratio, 18 h; 460 nm channel. The method in brief: (§1)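 GeneBLAzer PPAR-delta-UAS-bla HEK293T cells in medium with 2% charcoal/dextran FBS were preincubated 5 hrs at 37 C, then given compounds, incubated 18 hrs at 37 C, and read by CCF4 beta-lactamase fluorescence; IC50 from Hill fits.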

In assay [9] the target is Peroxisome proliferator-activated receptor delta (Homo sapiens) (UniProt Q03181). Described as above. Put shortly:
as §1

Assay [10] deals with Peroxisome proliferator-activated receptor gamma (Homo sapiens) (UniProt P37231). Kind of assay: qHTS assay for small molecule antagonists of peroxisome proliferator-activated receptor gamma signaling (AID 588537; active = well fitted inhibition curve with a large enough effect in the signal ratio, with a control signal flat, not every such curve was filed as active; the % refers to the signal ratio;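 note: reporter cells co-stimulated with 50 nM rosiglitazone agonist during compound treatment; % of control where 0% means no effect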). Put shortly: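 PPAR-gamma-UAS-bla HEK293 cells (3000/well, 1% charcoal/dextran-stripped FBS) were preincubated 6-6.5 h at 37 C, given titrated compounds, then stimulated with 50 nM rosiglitazone for 16 h. Beta-lactamase activity was read with CCF4 dye; IC50 came from Hill fits.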

In assay [11] the target is Vitamin D3 receptor (Homo sapiens) (UniProt P11473). Kind of assay: qHTS assay for small molecule antagonists of vitamin D receptor signaling (AID 588541; calls by dose curve;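 note: receptor activated by calcitriol during compound treatment; series mostly up to about 77 µM; % is set by controls: 0 for no effect and ±100 for the full control effect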). The method in brief: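 VDR-UAS-bla HEK293T cells (2000/well, 2% charcoal-stripped FBS) were treated with titrated compounds plus 1-alpha,25-dihydroxyvitamin D3 (50 nM or 3 nM final) for 16 h at 37 C. CCF4 beta-lactamase fluorescence was read; Hill fits gave IC50.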
Sequence of Vitamin D3 receptor (Homo sapiens) (P11473 whole entry, looked up): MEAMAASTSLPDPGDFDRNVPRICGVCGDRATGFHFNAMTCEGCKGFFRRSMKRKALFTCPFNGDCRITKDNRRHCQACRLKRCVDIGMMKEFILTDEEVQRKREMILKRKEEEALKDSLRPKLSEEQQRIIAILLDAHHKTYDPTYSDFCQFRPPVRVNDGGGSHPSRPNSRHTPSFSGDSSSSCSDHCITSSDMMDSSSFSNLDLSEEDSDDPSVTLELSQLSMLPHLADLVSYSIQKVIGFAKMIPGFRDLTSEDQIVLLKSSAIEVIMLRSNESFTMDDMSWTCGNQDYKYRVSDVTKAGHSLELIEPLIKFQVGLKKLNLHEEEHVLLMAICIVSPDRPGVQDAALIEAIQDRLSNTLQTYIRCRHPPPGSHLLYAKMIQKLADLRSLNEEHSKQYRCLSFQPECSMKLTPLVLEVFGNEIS

The target is the same in assay [12]. Kind of assay: qHTS assay for small molecule agonists of vitamin D receptor signaling (AID 588543; calls by dose curve;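 note: 0% = DMSO basal and 100% = reference agonist control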). Put shortly: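 β-lactamase reporter, VDR-UAS-bla HEK293T, agonist mode. Cells plated 5 h at 37 °C, compound titration 16 h at 37 °C, CCF4 dye 2 h RT, ratio 460/530 nm. Hill fit → EC50, efficacy vs 50 nM 1α,25-(OH)2D3.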
Assay [13] addresses Thyroid hormone receptor beta (Homo sapiens) (UniProt P10828). Kind of assay: qHTS assay for small molecule agonists of thyroid hormone receptor beta signaling (AID 588545; calls by dose curve). Put shortly: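 Agonist-mode beta-lactamase reporter assay, HEK 293 cells, 2% charcoal/dextran FBS; cells plated 4 hrs, compound 18 hrs at 37 C, CCF4 2 hrs RT. Normalized to 10 nM T3 (100%) and DMSO (0%); Hill fit gives EC50, efficacy.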

Assay [14] can be described thus: qHTS assay for small molecule antagonists of retinoid X receptor alpha signaling (AID 588546; active = well fitted inhibition curve with a large enough effect in the signal ratio, with a control signal flat, not every such curve was filed as active; the % refers to the signal ratio;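 note: cells stimulated with 9-cis-retinoic acid as agonist; % is set by controls: 0 for no effect and ±100 for the full control effect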). To be noted: HEK293T RXRa-UAS-bla, beta-lactamase ratio, antagonist mode; measured here: W530 green channel, cytotoxicity proxy. Put shortly: (§2)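 Beta-lactamase reporter inhibition, read as CCF4 fluorescence ratio (ex 405, em 460/530 nm) after 2 h at RT. HEK293T UAS-bla cells, 2500/well, were stimulated with 9-cis-RA at 500 or 100 nM final alongside test compound for 18 h at 37 C.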

Assay [15] has as its target Retinoic acid receptor RXR-alpha (Homo sapiens) (UniProt P19793). The assay is described as above. To be noted: HEK293T RXRa-UAS-bla, beta-lactamase ratio, antagonist mode. The method in brief:
as §2

Assay [16] deals with Thyroid hormone receptor beta (Homo sapiens) (UniProt P10828). Kind of assay: qHTS assay for small molecule antagonists of thyroid hormone receptor beta signaling (AID 588547; active = well fitted inhibition curve with a large enough effect in the signal ratio, with a control signal flat, not every such curve was filed as active; the % refers to the signal ratio). To be noted: TR-UAS-bla HEK293, beta-lactamase ratio, antagonist mode, 18 h. Put shortly:
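TR-UAS-bla GripTite HEK293 cells in 2% charcoal/dextran FBS medium were preincubated 4 h at 37 C, given compound (0.59 nM to 92 uM) plus 0.4 nM T3 (final) for 18 h, then CCF4 for 2 h at RT; Hill fit gave IC50.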

Assay [17] in a line: S16 Schwann cell PMP22 intronic element beta-lactamase assay (AID 624044; calls by dose curve; note: nearly all actives have a fitted effect of over 15% in size; note: potency is the fitted concentration of half-maximal effect). Put shortly:
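Rat S16 Schwann cells with beta-Lac driven by a PMP22 intronic element, compound-treated 24 h at 37 °C. LiveBLAzer FRET B/G read: 460 nm normalized to potassium clavulanate vs DMSO; 535 nm FRET as viability; concentration-effect curves classified.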

Assay [18] deals with Glutaminase kidney isoform, mitochondrial (Homo sapiens) (UniProt O94925). Briefly: qHTS for Inhibitors of Glutaminase (GLS): LOPAC Validation (AID 624146).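 Note: glutamate product detected by oxidase and peroxidase coupled Amplex red fluorescence gain; series mostly up to about 46 µM; % is set by controls: 0 for no effect and ±100 for the full control effect; nearly all actives have a fitted effect of over 60% in size.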 Put shortly: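 hKGA in 45 mM KH2PO4 pH 8.2, 0.02% Tween-20 with pin-transferred compounds; 1 mM L-glutamine (stock) plus glutamate oxidase/HRP/Amplex Red coupling added. Fluorescence read initially and after 30 min at RT.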

Assay [19] in a line: qHTS of Trypanosoma Brucei Inhibitors: LOPAC Validation (AID 624147). Note: 0% is about no effect. The method in brief: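 Luminescent Kinase-Glo Plus end-point after 45 min room-temperature reaction of T. brucei pyruvate kinase started with 130 uM ADP (final). Buffer TEA 50 mM pH 7.2 with KCl, MgCl2, BSA, Tween-20; titration-based qHTS with fitted concentration-effect curves.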
The target of assay [20] is Glucagon-like peptide 1 receptor (Homo sapiens) (UniProt P43220). Kind of assay: qHTS of GLP-1 Receptor Agonists: LOPAC Validation (AID 624148).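 Note: 0% is about no effect; higher luminescence signal means agonism.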 The method in brief: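 HEK293 cells stably co-expressing a cAMP-responsive luciferase reporter and a hypersensitive GLP-1R were plated 12 h at 37 °C and exposed to compounds for 4-6 hr at 37 °C, 5% CO2. Luminescence was read 12 min after adding detection reagent.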
Sequence of Glucagon-like peptide 1 receptor (Homo sapiens) (P43220 whole entry, looked up): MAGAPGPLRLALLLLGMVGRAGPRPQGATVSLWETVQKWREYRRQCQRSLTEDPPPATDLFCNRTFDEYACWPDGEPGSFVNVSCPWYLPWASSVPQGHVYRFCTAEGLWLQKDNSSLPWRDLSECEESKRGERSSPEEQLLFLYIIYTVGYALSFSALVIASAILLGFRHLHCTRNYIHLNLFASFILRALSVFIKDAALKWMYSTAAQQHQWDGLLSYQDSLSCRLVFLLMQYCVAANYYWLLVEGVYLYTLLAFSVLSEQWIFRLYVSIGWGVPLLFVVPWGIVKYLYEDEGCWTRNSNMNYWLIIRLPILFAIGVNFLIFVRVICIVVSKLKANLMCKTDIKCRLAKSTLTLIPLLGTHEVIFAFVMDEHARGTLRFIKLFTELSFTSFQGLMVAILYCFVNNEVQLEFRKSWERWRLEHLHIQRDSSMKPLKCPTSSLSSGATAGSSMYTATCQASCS

Sequence of Luciferin 4-monooxygenase (Photinus pyralis) (P08659 whole entry, looked up): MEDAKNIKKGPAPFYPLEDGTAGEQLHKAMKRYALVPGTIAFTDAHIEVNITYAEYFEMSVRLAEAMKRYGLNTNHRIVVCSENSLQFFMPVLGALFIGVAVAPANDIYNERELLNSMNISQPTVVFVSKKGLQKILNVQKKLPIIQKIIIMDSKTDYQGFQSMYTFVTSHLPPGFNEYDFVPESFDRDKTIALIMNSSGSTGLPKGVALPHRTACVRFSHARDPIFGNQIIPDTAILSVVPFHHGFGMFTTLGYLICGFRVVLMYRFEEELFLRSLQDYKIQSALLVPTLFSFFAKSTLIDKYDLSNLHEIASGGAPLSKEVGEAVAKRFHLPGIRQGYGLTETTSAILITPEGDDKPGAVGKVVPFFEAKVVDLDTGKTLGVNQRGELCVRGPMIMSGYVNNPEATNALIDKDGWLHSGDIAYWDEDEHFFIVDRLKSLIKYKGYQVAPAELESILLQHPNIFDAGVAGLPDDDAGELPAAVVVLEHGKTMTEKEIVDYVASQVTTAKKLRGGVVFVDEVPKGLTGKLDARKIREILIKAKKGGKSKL
Sequence of Glucocorticoid receptor (Homo sapiens) (P04150 whole entry, looked up): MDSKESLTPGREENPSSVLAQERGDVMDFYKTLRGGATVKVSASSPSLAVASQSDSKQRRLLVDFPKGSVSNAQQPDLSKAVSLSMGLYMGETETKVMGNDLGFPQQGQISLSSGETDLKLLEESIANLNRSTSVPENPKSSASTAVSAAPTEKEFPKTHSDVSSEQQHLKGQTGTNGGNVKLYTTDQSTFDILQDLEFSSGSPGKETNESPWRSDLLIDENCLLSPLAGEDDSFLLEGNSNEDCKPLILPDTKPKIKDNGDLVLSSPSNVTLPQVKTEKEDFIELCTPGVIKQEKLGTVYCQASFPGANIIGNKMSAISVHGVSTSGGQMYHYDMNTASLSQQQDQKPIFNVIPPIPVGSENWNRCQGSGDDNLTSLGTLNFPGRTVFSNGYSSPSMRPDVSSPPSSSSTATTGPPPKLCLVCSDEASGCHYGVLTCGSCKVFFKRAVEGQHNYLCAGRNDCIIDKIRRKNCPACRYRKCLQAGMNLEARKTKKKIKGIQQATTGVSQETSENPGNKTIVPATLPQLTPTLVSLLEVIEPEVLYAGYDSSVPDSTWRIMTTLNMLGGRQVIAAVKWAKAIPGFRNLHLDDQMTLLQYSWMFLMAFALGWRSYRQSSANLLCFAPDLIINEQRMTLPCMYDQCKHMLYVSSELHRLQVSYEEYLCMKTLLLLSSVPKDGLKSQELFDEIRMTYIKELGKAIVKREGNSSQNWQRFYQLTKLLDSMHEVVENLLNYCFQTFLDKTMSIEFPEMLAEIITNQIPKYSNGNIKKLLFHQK
Sequence of Thyroid hormone receptor beta (Homo sapiens) (P10828 whole entry, looked up): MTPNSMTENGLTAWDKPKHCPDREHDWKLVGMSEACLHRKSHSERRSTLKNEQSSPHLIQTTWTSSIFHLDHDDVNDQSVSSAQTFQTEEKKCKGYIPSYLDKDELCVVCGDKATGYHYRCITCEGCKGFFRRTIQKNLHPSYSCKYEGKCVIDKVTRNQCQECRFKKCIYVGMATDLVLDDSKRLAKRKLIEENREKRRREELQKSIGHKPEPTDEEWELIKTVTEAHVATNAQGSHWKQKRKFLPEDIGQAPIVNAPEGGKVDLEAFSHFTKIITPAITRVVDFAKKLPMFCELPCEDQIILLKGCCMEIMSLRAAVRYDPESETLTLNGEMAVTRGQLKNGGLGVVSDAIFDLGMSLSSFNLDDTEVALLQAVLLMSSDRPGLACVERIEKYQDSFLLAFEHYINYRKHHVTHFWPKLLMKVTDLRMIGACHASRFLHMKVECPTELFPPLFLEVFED
Sequence of Peroxisome proliferator-activated receptor delta (Homo sapiens) (Q03181 whole entry, looked up): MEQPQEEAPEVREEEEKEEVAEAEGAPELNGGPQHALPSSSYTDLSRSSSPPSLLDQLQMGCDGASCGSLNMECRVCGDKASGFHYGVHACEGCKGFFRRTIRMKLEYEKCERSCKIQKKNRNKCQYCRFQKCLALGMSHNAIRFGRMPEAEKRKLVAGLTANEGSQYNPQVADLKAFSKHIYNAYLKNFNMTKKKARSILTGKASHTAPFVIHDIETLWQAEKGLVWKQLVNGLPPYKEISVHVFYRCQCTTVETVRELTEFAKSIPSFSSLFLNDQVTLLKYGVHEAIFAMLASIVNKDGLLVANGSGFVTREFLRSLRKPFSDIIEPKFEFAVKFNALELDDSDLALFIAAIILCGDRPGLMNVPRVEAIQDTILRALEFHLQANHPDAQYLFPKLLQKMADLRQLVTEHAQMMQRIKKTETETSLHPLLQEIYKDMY

Turning to `CC=CC1=C(C(=O)O)N2C(=O)[C@H](NC(=O)[C@H](N)c3ccc(O)cc3)[C@@H]2SC1`, the Potency entry in assay [1], in assay [2] and in [4] was “inactive” in each case. For the same compound, the result in assay [3] was inactive.
On to `O=C(O)CCCc1c[nH]c2ccccc12`, for which the compound was classed as inactive in assay [5], in assay [7], in assay [9], in assay [10], in [11] and in assay [12]. Moreover, the outcome in [13] was inactive. Moreover, the activation in [6] was -4.22% (inactive). Further, the max response was 35.4% in assay [8], 7.98% in assay [14] and 6.54% (inactive) in assay [15]. Moreover, the activity change % (negative = inhibition) in [16] is 3.26% (inactive).
On to `COC(=O)C[C@](O)(CCCC(C)(C)O)C(=O)O[C@@H]1C(OC)=C[C@]23CCCN2CCc2cc4c(cc2[C@H]13)OCO4`, for which the Potency result in [1] and in assay [2] was “inactive” each time. The compound was called inactive in assay [3].
On to `CC(=O)SC[C@@H](C)C(=O)N1CCC[C@H]1C(=O)N[C@@H](Cc1ccccc1)C(=O)O`, for which the Potency entry in [2] was “inactive”.
For `COc1ccc(CC2c3cc(OC)c(OC)cc3CC[N+]2(C)CCC(=O)OCCCCCOC(=O)CC[N+]2(C)CCc3cc(OC)c(OC)cc3C2Cc2ccc(OC)c(OC)c2)cc1OC` (configuration not stated), the Potency result in assay [1] is “inactive”.
On to `O=c1[nH]c(=O)n(C2CCCO2)cc1F` (configuration not stated), for which the Potency result in [2], in assay [4] and in [17] was “inactive” each time. Moreover, the compound was classed as inactive in [3].
As for `Cc1nc2ccc(CN(C)c3ccc(C(=O)N[C@@H](CCC(=O)O)C(=O)O)s3)cc2c(=O)[nH]1`, the Potency entry in [1] and in assay [2] was “inactive” throughout.
As for `CC1(C)O[C@@H]2C[C@@H]3[C@H]4C[C@@H](F)C5=CC(=O)C=C[C@]5(C)[C@@]4(F)[C@@H](O)C[C@]3(C)[C@]2(C(=O)CO)O1`, the Potency result in assay [2], in assay [4] and in assay [17] was “inactive” each time. Moreover, the call in assay [3] was inactive.
With `CN[C@H]1CCc2cc(OC)c(OC)c(OC)c2-c2ccc(OC)c(=O)cc21`, the Potency entry in assay [1] is “inactive”.
`CCC1=C[C@@H]2CN(C1)Cc1c([nH]c3ccccc13)[C@@](C(=O)OC)(c1cc3c(cc1OC)N(C)[C@@H]1[C@@](O)(C(=O)OC)[C@H](OC(C)=O)[C@]4(CC)C=CCN5CC[C@]31[C@@H]54)C2`: the Potency result in assay [2] was “inactive”. Besides, in assay [3], the result was inactive. In addition, in [4], the Potency was 0.907 µM (active).
Take `COc1cc(C(=O)NS(=O)(=O)c2ccccc2C)ccc1Cc1cn(C)c2ccc(NC(=O)OC3CCCC3)cc12`: in assay [2], the Potency was 16.1 µM (active). For the same compound, the call in assay [3] was inactive. In addition, the Potency entry in assay [4] and in assay [17] was “inactive” in each case.
As for `CC[C@H]1CN2CCc3cc(OC)c(OC)cc3[C@H]2C[C@@H]1C[C@@H]1NCCc2cc(OC)c(OC)cc21`, the Potency entry in assay [2] is “inactive”. For the same compound, the call in assay [3] was inactive.
Turning to `Nc1ccc(S(=O)(=O)Nc2ncccn2)cc1`, the Potency result in assay [1] and in [17] was “inactive” throughout. The compound was classed as inactive in assay [3]. The Potency in assay [4] was 6.91 µM (active).
In the case of `O=C(O)CO.[NH2-].[NH2-].[Pt+2]`, the Potency result in assay [1], in assay [2] and in assay [4] was “inactive” each time. Also, the result in assay [3] was inactive.
With `CC(C)(C)NC(=O)[C@H]1CN(Cc2cccnc2)CCN1C[C@@H](O)C[C@@H](Cc1ccccc1)C(=O)N[C@H]1c2ccccc2C[C@H]1O`, the Potency result in [1], in assay [2] and in [17] was “inactive” each time. In assay [4], the Potency was 36.1 µM (active).
In the case of `COC(=O)C1=C(C)NC(C)=C(C(=O)OCCN2CCN(C(c3ccccc3)c3ccccc3)CC2)C1c1cccc([N+](=O)[O-])c1` (configuration not stated), the Potency in [1] was 3.98 µM (active). Further, in [2], the Potency entry is “inactive”.
For `CN1c2cc(O)c(N=NC(N)=O)cc2CC1S(=O)(=O)O` (configuration not stated), the Potency entry in assay [1], in assay [2], in assay [4] and in assay [17] was “inactive” each time. Also, the result in assay [3] was inactive.
Take `Nc1ccn([C@@H]2O[C@H](CO)[C@H](O)C2(F)F)c(=O)n1`: the Potency entry in assay [1], in assay [2] and in assay [4] was “inactive” each time. The Potency in [17] is 562 nM (active).
Consider `C=C1C(=CC=C2CCC[C@]3(C)[C@@H]([C@H](C)C=C[C@H](C)C(C)C)CC[C@@H]23)C[C@@H](O)C[C@@H]1O`, for which the Potency entry in assay [2] was “inactive”.
In the case of `C[C@H]1C[C@@H]2[C@@H]([C@@H](O)C[C@@]3(C)[C@H]2CC[C@]3(O)C(=O)CO)[C@@]2(C)C=CC(=O)C=C12`, the Potency entry in [1], in assay [2], in [4] and in assay [17] was “inactive” in each case. For the same compound, the call in assay [3] was inactive.
For `COc1c(N2C[C@@H]3CCCN[C@H]3C2)c(F)cc2c(=O)c(C(=O)O)cn(C3CC3)c12`, the Potency entry in assay [1], in assay [2] and in [4] was “inactive” in each case. The call in [3] was inactive.
In the case of `Nc1ccn([C@@H]2CS[C@H](CO)O2)c(=O)n1`, the Potency result in assay [1], in assay [2] and in assay [4] was “inactive” throughout. Further, the compound was classed as inactive in assay [3].
On to `O=c1c2ccccc2nc2n1CCc1c-2[nH]c2ccccc12`, for which the Potency entry in assay [1] is “inactive”. Further, the result in assay [18], in [19] and in assay [20] was inactive.
